The panel holds about 83,000 compounds, 20% with a hit somewhere; the sample as a whole holds those more often.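 Testing used 96-well plates and a 48-hour single-concentration exposure. Example: -40 means 40% of the starting cells died.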 A number with no mark means an inactive call. Calls of active or inactive are those of the source. Rule for the calls: active = growth percent below 10; inactive = the rest.

One assay has as its system SF-295 CNS. As to the kind of experiment: NCI-60 one-dose screen, 48 h (100 = growth as untreated, 0 = no growth, -100 = all killed). Particulars: 10 µM.
Regarding `O=C(COc1cccc(/C=C2\CSc3ccccc3C2=O)c1)c1ccc(Cl)cc1`, the growth is -28.1% (active).

As for `COc1ccc2nc3cc(Cl)ccc3c(NCCCNCCO)c2c1`, the growth was 3.49% (active).

`Cc1cc(Br)nnc1Br`: the growth is 111%.

Consider `Cc1ccc(NC(=S)NNC(=S)Nc2ccc(C)cc2)cc1`, for which the growth is 30%.

As for `COc1ccc(C2CC(c3cccs3)=NN2c2ccc(S(N)(=O)=O)cc2)cc1` (stereo not given), the growth is 95.8%.

Turning to `CC[N+](CC)=c1ccc2nc3c(cc(NCc4ccccc4)c4ccccc43)oc-2c1`, the growth was -98.9% (active).

Take `COC1=CC(=O)OC(c2ccc(OC)cc2)C1` (stereo not given): the growth is 91.7%.

`COc1cc(NC(=O)C2=C(N3CCOCC3)/C(=C/c3ccc(Cl)cc3)CC2)cc(OC)c1OC`: the growth is 118%.

For `C#CC(C)(O)[C@@H]1C[C@H](CC(=O)O)C1(C)C` (stereo not given in full), the growth is 103%.

As to `COc1nc2c(c(=O)n1C)CN(c1ccccc1)C(=O)C(C)N2` (stereo not given), the growth was 105%.

As to `C=CCNCCN1C(=O)c2ccc3c4c(ccc(c24)C1=O)C(=O)N(CCNCC=C)C3=O`, the growth is -73.1% (active).

For the compound `COc1cc(-c2ccc[nH]2)[nH]c1/C=C1\N=C(C)C(C(=O)NC(C)C)=C1C`, the growth is 40.2%.

As for `O=C1c2ccccc2C(=O)N1CCCCNc1ccccc1`, the growth is 98%.

`CC(C)c1ccc(C(C)C(=O)N(CC2=C(C(C)c3ccccn3)c3ccccc3C2)C(C)C)cc1` (stereo not given): the growth was 25.6%.

As for `Cc1ccc(C)c(COc2cc(NC(=O)c3ccc4c(c3)OCO4)ccc2N(C)S(C)(=O)=O)c1`, the growth is -4.18% (active).

In the case of `Cc1cc(NC(=O)c2ccc(C)c(Nc3nccc(-c4cccnc4)n3)c2)cc(-n2cnc(C)c2)c1`, the growth was -13.4% (active).

Consider `COc1ccc(C2CC(c3cc(OC)c(OC)c(OC)c3)=NN2)cc1` (stereo not given), for which the growth was 48.1%.

As for `CC1OC2CC(=O)OC2C2=C1C(=O)c1c(O)c3c(c(O)c1C2=O)C1CC(O)C3(O)C(C)O1` (stereo not given), the growth is 3.26% (active).

On to `Nc1ncc(-c2cnn(C3CCNCC3)c2)cc1-c1nc2ccccc2o1`, for which the growth is 94.5%.

For `CCCCCCCCCCCC[n+]1c(C)cc(N)c2ccccc21`, the growth was -1.01% (active).

In the case of `CC(=O)Nc1cc2c(cc1Cl)Cc1cc(Cl)ccc1-2`, the growth was 109%.

As to `COC(=O)CC[C@@H](C)[C@H]1CC[C@H]2[C@@H]3CC[C@@H]4C[C@H](O)CC[C@]4(C)[C@H]3C[C@H](O)[C@]12C`, the growth is 100%.

As to `O=C1NC(=O)c2c(CCCSc3nc4ccccc4c(=O)n3CCc3ccccc3)cccc21`, the growth was 44.9%.

Consider `CCOC(=O)Cn1c(=O)c2sc3ncccc3c2n2nnc(-c3ccccc3)c12`, for which the growth is 110%.

Regarding `c1ccc(CCCCc2ccc3ccccc3n2)cc1`, the growth is 106%.

In the case of `COc1ccc(-c2nn(-c3cccc(Cl)c3)cc2-c2c(C#N)c(=O)n3[nH]c(-c4ccccc4)nc3c2C#N)cc1`, the growth was 58.8%.

Regarding `COc1ccc2c(c1)C(=O)/C(=C/c1cccc(OCC(=O)c3ccc([N+](=O)[O-])cc3)c1)CO2`, the growth is 43.3%.

As to `NC(N)=N/N=C(\c1ccccc1)C(O)c1ccccc1` (stereo not given), the growth is 102%.

Consider `COc1ccc2c(c1)C(CC(=O)NN)CCC2` (stereo not given), for which the growth is 109%.

Turning to `Cc1cc(=O)n2nnc3cc(C(F)(F)F)ccc3n12`, the growth is 92.7%.

On to `NS(=O)(=O)c1ccc(N2N=C(c3ccccc3)CCC2=O)cc1`, for which the growth was 99%.

Regarding `COc1ccc(-c2nc(-c3nc4ccc(C)cc4[nH]3)cc3c2[nH]c2ccccc23)cc1`, the growth was 25.5%.

In the case of `COc1cc(C2CC(c3ccccc3)=NN2C(C)=O)cc(OC)c1OC` (stereo not given), the growth is 7.61% (active).

For `CC(C1=C(CN(C(=O)Cc2cn(-c3ccccc3)nc2-c2ccc(Cl)cc2)C(C)C)Cc2ccccc21)c1ccccn1` (stereo not given), the growth was 75.2%.

Regarding `O=C1OC(C(Cl)(Cl)Cl)OC1C(Cl)(Cl)Cl` (stereo not given), the growth is 98%.

The subject of another assay is SF-539 CNS. The description is as above. Particulars: 10 µM.
Consider `O=C(COc1cccc(/C=C2\CSc3ccccc3C2=O)c1)c1ccc(Cl)cc1`, for which the growth was 50.6%.

On to `CCn1c(CSc2nc3ccccc3c(=O)n2CCc2ccccc2)n[nH]c1=S`, for which the growth is 99.8%.

For the compound `COc1ccc2nc3cc(Cl)ccc3c(NCCCNCCO)c2c1`, the growth was -10.2% (active).

On to `Cc1cc(Br)nnc1Br`, for which the growth was 87.9%.

On to `Cc1ccc(NC(=S)NNC(=S)Nc2ccc(C)cc2)cc1`, for which the growth was 62.5%.

Regarding `COc1ccc(C2CC(c3cccs3)=NN2c2ccc(S(N)(=O)=O)cc2)cc1` (stereo not given), the growth is 104%.

Take `CC[N+](CC)=c1ccc2nc3c(cc(NCc4ccccc4)c4ccccc43)oc-2c1`: the growth is -87% (active).

Turning to `COC1=CC(=O)OC(c2ccc(OC)cc2)C1` (stereo not given), the growth is 104%.

Turning to `COc1ccccc1-n1c(-c2csc(NC(C)=O)n2)n[nH]c1=S`, the growth is 112%.

Regarding `COc1cc(NC(=O)C2=C(N3CCOCC3)/C(=C/c3ccc(Cl)cc3)CC2)cc(OC)c1OC`, the growth is 101%.

As to `C#CC(C)(O)[C@@H]1C[C@H](CC(=O)O)C1(C)C` (stereo not given in full), the growth is 99.7%.

As to `COc1nc2c(c(=O)n1C)CN(c1ccccc1)C(=O)C(C)N2` (stereo not given), the growth is 96.1%.

As for `C=CCNCCN1C(=O)c2ccc3c4c(ccc(c24)C1=O)C(=O)N(CCNCC=C)C3=O`, the growth is -90.6% (active).

Turning to `COc1cc(-c2ccc[nH]2)[nH]c1/C=C1\N=C(C)C(C(=O)NC(C)C)=C1C`, the growth is 18.9%.

`O=C1c2ccccc2C(=O)N1CCCCNc1ccccc1`: the growth was 74.6%.

As to `CC(C)c1ccc(C(C)C(=O)N(CC2=C(C(C)c3ccccn3)c3ccccc3C2)C(C)C)cc1` (stereo not given), the growth is 61.4%.

Take `Cc1ccc(C)c(COc2cc(NC(=O)c3ccc4c(c3)OCO4)ccc2N(C)S(C)(=O)=O)c1`: the growth is -7.46% (active).

Turning to `Cc1cc(NC(=O)c2ccc(C)c(Nc3nccc(-c4cccnc4)n3)c2)cc(-n2cnc(C)c2)c1`, the growth was 21.1%.

Regarding `COc1ccc(C2CC(c3cc(OC)c(OC)c(OC)c3)=NN2)cc1` (stereo not given), the growth was 78.7%.

With `CC1OC2CC(=O)OC2C2=C1C(=O)c1c(O)c3c(c(O)c1C2=O)C1CC(O)C3(O)C(C)O1` (stereo not given), the growth was -84.2% (active).

As to `Nc1ncc(-c2cnn(C3CCNCC3)c2)cc1-c1nc2ccccc2o1`, the growth was -33.8% (active).

Take `CCCCCCCCCCCC[n+]1c(C)cc(N)c2ccccc21`: the growth is 16.5%.

For `COc1ccc(-c2nn(-c3cccc(Cl)c3)cc2/C=C2\NC(=S)N(c3ccc(Cl)cc3)C2=O)cc1`, the growth was 75.3%.

For `CC(=O)Nc1cc2c(cc1Cl)Cc1cc(Cl)ccc1-2`, the growth was 88.1%.

Turning to `COC(=O)CC[C@@H](C)[C@H]1CC[C@H]2[C@@H]3CC[C@@H]4C[C@H](O)CC[C@]4(C)[C@H]3C[C@H](O)[C@]12C`, the growth was 111%.

For `O=C1NC(=O)c2c(CCCSc3nc4ccccc4c(=O)n3CCc3ccccc3)cccc21`, the growth is 65.7%.

Take `Cc1ccc(C2=NN(c3ccc(S(C)(=O)=O)cc3)C(=O)CC2)cc1`: the growth is -7.93% (active).

Take `CCOC(=O)Cn1c(=O)c2sc3ncccc3c2n2nnc(-c3ccccc3)c12`: the growth was 105%.

As to `c1ccc(CCCCc2ccc3ccccc3n2)cc1`, the growth is 101%.

Regarding `COc1ccc(-c2nn(-c3cccc(Cl)c3)cc2-c2c(C#N)c(=O)n3[nH]c(-c4ccccc4)nc3c2C#N)cc1`, the growth was 100%.

As to `COc1ccc2c(c1)C(=O)/C(=C/c1cccc(OCC(=O)c3ccc([N+](=O)[O-])cc3)c1)CO2`, the growth is 27.8%.

Consider `NC(N)=N/N=C(\c1ccccc1)C(O)c1ccccc1` (stereo not given), for which the growth is 111%.

Consider `COc1ccc2c(c1)C(CC(=O)NN)CCC2` (stereo not given), for which the growth was 100%.

For `Cc1cc(=O)n2nnc3cc(C(F)(F)F)ccc3n12`, the growth is 106%.

Turning to `NS(=O)(=O)c1ccc(N2N=C(c3ccccc3)CCC2=O)cc1`, the growth is 102%.

`COc1ccc(-c2nc(-c3nc4ccc(C)cc4[nH]3)cc3c2[nH]c2ccccc23)cc1`: the growth is 50.2%.

As for `COc1cc(C2CC(c3ccccc3)=NN2C(C)=O)cc(OC)c1OC` (stereo not given), the growth was 28.3%.

As to `CSc1ccc(-c2cc(-c3ccc(NC(=O)CCCN4CCCC4)cc3)nc(-c3ccc(NC(=O)CCCN4CCCC4)cc3)c2)cc1`, the growth was 75.7%.

As to `CC(C1=C(CN(C(=O)Cc2cn(-c3ccccc3)nc2-c2ccc(Cl)cc2)C(C)C)Cc2ccccc21)c1ccccn1` (stereo not given), the growth was 87.2%.

Regarding `O=C1OC(C(Cl)(Cl)Cl)OC1C(Cl)(Cl)Cl` (stereo not given), the growth is 115%.
